Bioassay records: PubChem BioAssay, The Scripps Research Institute Molecular Screening Center
MITF primary – human MITF inhibition, primary screen. 0.91% of 650,000 active. AID 1259374. inhibition, % at 2.6 µM. AlphaScreen MITF homodimerization, bead proximity signal; in the data active = inhibition above about 50%
GPR151 activ – activators of human GPR151; Q8TDV0; PathHunter beta-arrestin GPR151 cells, luminescence; activation, % at 11.2 µM; 1% of 650,000 active; AID 1508602; in the data active = activation above about 4.9%
FBW7 act – human FBW7 E3 ligase activation, primary screen; AlphaScreen FBW7–phospho-cyclin E peptide binding, activator screen; normalized activity (activation), % at 26.1 µM; 0.13% of 650,000 active; AID 1259310; in the data active = normalized activity above about 1.9%;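 also: purified mutant Fbw7 with reduced substrate affinity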
Target sequence (Q969H0 whole entry, looked up): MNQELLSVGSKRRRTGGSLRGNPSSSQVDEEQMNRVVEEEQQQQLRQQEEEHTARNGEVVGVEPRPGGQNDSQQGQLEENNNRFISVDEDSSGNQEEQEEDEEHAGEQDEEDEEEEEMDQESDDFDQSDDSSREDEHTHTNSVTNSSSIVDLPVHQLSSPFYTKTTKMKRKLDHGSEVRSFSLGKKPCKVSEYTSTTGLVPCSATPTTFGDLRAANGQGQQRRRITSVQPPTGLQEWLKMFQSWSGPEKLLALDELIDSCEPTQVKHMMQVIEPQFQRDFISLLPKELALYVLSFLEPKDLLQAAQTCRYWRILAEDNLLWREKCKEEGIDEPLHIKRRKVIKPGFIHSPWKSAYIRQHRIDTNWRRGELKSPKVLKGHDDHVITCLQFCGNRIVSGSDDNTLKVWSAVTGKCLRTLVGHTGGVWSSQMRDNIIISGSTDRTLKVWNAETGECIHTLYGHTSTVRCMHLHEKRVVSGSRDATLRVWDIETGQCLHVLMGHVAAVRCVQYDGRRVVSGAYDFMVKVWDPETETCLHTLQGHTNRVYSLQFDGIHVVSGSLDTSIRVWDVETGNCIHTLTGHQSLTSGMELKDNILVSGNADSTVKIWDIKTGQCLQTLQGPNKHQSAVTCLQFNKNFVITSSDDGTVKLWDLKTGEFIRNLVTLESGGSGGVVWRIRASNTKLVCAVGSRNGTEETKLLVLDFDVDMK
TEAD-YAP block – TEAD-YAP interaction inhibition; HEK-TIYL cells, TEAD-Gal4/YAP UAS-luciferase luminescence; inhibition, % at 9.12 µM; 1.4% of 640,000 active; AID 1259422; in the data active = inhibition above about 32%
MITF confirm – human MITF inhibition, confirmation | shares compounds with MITF primary | AlphaScreen MITF homodimerization, biotin/His-MITF beads | inhibition, % at 2.6 µM | 16% of 4,700 active;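 active = inhibition above a cutoff derived from the DMSO control wells, cut at about 28% in these data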;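 also: inhibitors lower the bead chemiluminescence by keeping MITF from dimerizing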
AS interf DR – counter-screen: compounds optically interfering with AlphaScreen. shares compounds with MITF primary. AlphaScreen optical interference counterscreen, cell-free. IC50, µM. 6% of 480 active. AID 1259373; call rule not given here
AlphaScreen intf2 – optically interferes with AlphaScreen signal; inhibition, % at 2.6 µM; 7.6% of 4,700 active; LysRS AlphaScreen counterscreen, signal interference, triplicate; shares compounds with MITF primary; AID 1259376;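 active = inhibition above a cutoff derived from the DMSO control wells, cut at about 30% in these data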
Large screens that a line does not name were inactive (follow-up assays come after a bar, where shown). Hits are enriched below; roughly 3.5% of the tested compounds scored in any of these assays.

CCN(CC)S(=O)(=O)c1cc(C(=O)Nc2ccc(Cl)cc2)ccc1Br	MITF primary 72 | MITF confirm inactive | AlphaScreen intf2 inactive
CCN1CCN(CC(=O)c2ccc(OC(F)F)cc2)CC1	MITF primary 78 | MITF confirm inactive | AlphaScreen intf2 inactive
CCCOc1ccccc1C(=O)Nc1nnc(SCC)s1	MITF primary 67 | MITF confirm inactive | AlphaScreen intf2 inactive
Cc1ccc(S(=O)(=O)NCCC(=O)Oc2ccc3c4c(c(=O)oc3c2)CCC4)cc1	none
CCOC(=O)c1c(NC(=O)CSc2nnc(C)s2)sc2c1CCC2	MITF primary 54 | MITF confirm inactive | AlphaScreen intf2 inactive
C=CCc1cc(Cl)ccc1OCCCN1CCOCC1	MITF primary 71 | MITF confirm inactive | AlphaScreen intf2 inactive
O=C(Nc1ccc([N+](=O)[O-])cc1)N1CCC(Cc2ccccc2)CC1	none
CN(CC(=O)NC1CCCCCC1)c1nnc(N2CCCC2=O)s1	none
COc1ccc(C2=NN(C(=O)c3cc(OC)c(OC)c(OC)c3)C(c3ccc(OC)c(OC)c3)C2)cc1OC (stereo not drawn)	none
COc1ccc(COCC(O)CN2CCN(CCc3ccccn3)CC2)cc1 (stereo not drawn)	MITF primary 78 | MITF confirm inactive | AlphaScreen intf2 inactive
O=C1CS(=O)(=O)C(c2ccccc2)N1c1ccccc1 (stereo not drawn)	MITF primary 72 | MITF confirm inactive | AlphaScreen intf2 inactive
COc1cc(/C=C2/N=C(c3ccc(Cl)cc3)OC2=O)ccc1OC(C)=O	none
Cc1ccc(-c2cc(C(=O)Nc3nnc(C)s3)c3ccccc3n2)s1	MITF primary 64.7 | MITF confirm inactive | AlphaScreen intf2 inactive
OCCN(Cc1ccccc1)Cc1cccc(C(F)(F)F)c1	MITF primary 52 | MITF confirm inactive | AlphaScreen intf2 inactive
Cc1ccc2nc3ccc(N4CCCC4)nn3c(=O)c2c1	none
COc1ccc(NC(=O)NNC(=O)c2cc(C3CC3)nc3ccccc23)c(OC)c1	MITF primary 61 | MITF confirm inactive | AlphaScreen intf2 inactive
COc1ccc2c(c1)OC(C)CN(CCC(=O)NCCn1cccn1)C2 (stereo not drawn)	none
COc1cccc(CN2CCC(C(=O)NC3CCCCCC3)CC2)c1	MITF primary 65 | MITF confirm inactive | AlphaScreen intf2 inactive
CC(=O)c1cccc(-c2cnc3c(NC(CO)C(C)C)nccn23)c1 (stereo not drawn)	none
FC(F)(F)c1ccccc1CN1CCN(Cc2cccc(Cl)c2)CC1	MITF primary 69 | MITF confirm inactive | AlphaScreen intf2 inactive
CCCOc1ccc(C(=O)Nc2cccc(-c3nc4ncccc4o3)c2)cc1	MITF primary 69 | MITF confirm inactive | AlphaScreen intf2 inactive
O=C1OC(c2ccccc2)=N/C1=C/c1cc2ccccc2nc1N1CCOCC1	MITF primary 56 | MITF confirm inactive | AlphaScreen intf2 inactive
O=C(CCC/C=C\C[C@@H]1[C@@H](/C=C/[C@@H](O)CCc2ccccc2)[C@H](O)C[C@@H]1O)NC(CO)CO	none (no result: FBW7 act, TEAD-YAP block)
COc1ccc(C2C=C(c3ccc(Br)cc3)Nc3nc4ccccc4n32)cc1 (stereo not drawn)	none
CC1CCC(N2CCN(Cc3ccccc3[N+](=O)[O-])CC2)CC1 (stereo not drawn)	MITF primary 69 | MITF confirm inactive | AlphaScreen intf2 inactive
COc1cc(NC(=O)c2nn3c(c2Cl)NC(c2cccs2)CC3C(F)(F)F)cc([N+](=O)[O-])c1 (stereo not drawn)	MITF primary 73.5 | MITF confirm inactive | AlphaScreen intf2 inactive
O=C1CCC(=O)N1c1ccc(Cl)c([N+](=O)[O-])c1	none
CC1CCCCN1C(=O)Cn1nnc2sc3c(c2c1=O)CCCC3 (stereo not drawn)	none
O=C1c2ccccc2C(=O)N1c1ncc(Cc2ccc(Cl)cc2)s1	MITF primary 59 | MITF confirm inactive | AlphaScreen intf2 inactive
Cc1ccc(S(=O)(=O)N2CCCC2CNC(=O)C(=O)NC2CCCCCC2)cc1 (stereo not drawn)	none
c1ccc(Oc2cccc(CN3CCSCC3)c2)cc1	none
Cc1ccc(-c2noc(CCC(=O)N3CCCCC3C)n2)cc1 (stereo not drawn)	none
COc1cc(OC)c(/C=N/NC(=O)c2ccccc2C)cc1Br	none
COc1ccc(C(=O)N/N=C(/C)CC(=O)Nc2ccccn2)cc1OC	MITF primary 60 | MITF confirm inactive | AlphaScreen intf2 inactive
CCOC(=O)c1ccc(NC(=O)NCCc2ccc(OC)c(OC)c2)cc1	none
Cn1c(=O)c2c(nc3n(CCc4ccccc4)c(-c4ccccc4)cn23)n(C)c1=O	none
O=C(N/N=C/c1cccc2cccnc12)c1ccccc1	MITF primary 57 | MITF confirm 78 | AlphaScreen intf2 100
CCOC(=O)C1CCN(C(=O)c2ccc(N3CC4CC(C3)c3cccc(=O)n3C4)c(NC(=O)c3ccc(C(C)(C)C)cc3)c2)CC1 (stereo not drawn)	MITF primary 67 | MITF confirm inactive | AlphaScreen intf2 inactive
O=C(O)CNC(=O)CC1S/C(=N/N=C2\CSC(=O)N2)NC1=O (stereo not drawn)	MITF primary 88 | MITF confirm 80 | AlphaScreen intf2 100
CCc1ccc(NC(=O)CSc2nnc(-c3ccc(N)cc3)n2C)cc1	none
C/C(=N\Nc1nc2ccccc2o1)c1ccccn1	MITF primary 55 | MITF confirm inactive | AlphaScreen intf2 inactive
CCC(=O)Nc1ccc(C(=O)Nc2ccccc2C#N)cc1	MITF primary 50.9 | MITF confirm inactive | AlphaScreen intf2 inactive
Cc1ccccc1CN1CCN(Cc2ccccn2)CC1	MITF primary 79.5 | MITF confirm inactive | AlphaScreen intf2 inactive
Cc1cccn2c(=O)c3c(nc12)CCN(C(=O)Nc1cccc(C(F)(F)F)c1)C3	MITF primary 51 | MITF confirm inactive | AlphaScreen intf2 inactive
CCN(CC)S(=O)(=O)c1ccc(C(=O)Nc2nc3ccc(OC)cc3s2)cc1	none
CCOCCOC(=O)c1ccc(NC(=O)c2ccccc2OC)cc1	none
Cc1cccc(C(C)(C)C)c1OCCCN1CCN(C)CC1	MITF primary 67.9 | MITF confirm inactive | AlphaScreen intf2 inactive
CCOC(=O)C1CCCN(Cc2ccc(OC)cc2)C1 (stereo not drawn)	MITF primary 52 | MITF confirm inactive | AlphaScreen intf2 inactive
COc1cccc(CN2CCN(S(=O)(=O)c3ccccc3)CC2)c1OC	none
CCC(C)c1ccccc1OCCCN1CCN(CC)CC1 (stereo not drawn)	MITF primary 63 | MITF confirm inactive | AlphaScreen intf2 inactive
Cc1cc2[nH]c(=O)c(=O)[nH]c2cc1S(=O)(=O)N(C)Cc1ccccc1	none
Cc1ccc(/C=N/Nc2nc(-c3ccc(Cl)cc3)cs2)o1	none
Cc1cc(Cl)cc(Br)c1OCCCCn1cncn1	MITF primary 63 | MITF confirm inactive | AlphaScreen intf2 inactive
COc1ccc(Cl)cc1-n1c(SCc2ccccc2F)nc2[nH]ncc2c1=O	none
O=C(NCC1CCCO1)C1CCCN1C(=O)Nc1ccccc1Cl (stereo not drawn)	none
